The text below walks through data of PubChem BioAssay AID720514 (Broad Institute, 2013).

Screen size: about 2,100 compounds; about 300 (14%) were called active. Inconclusive results (about 2%) are left out.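 Rule for the calls: active = every replicate test run called active, with the signal falling and half-maximal concentration within twice the top valid dose; inconclusive = the replicate test runs disagree in their calls; inactive = every test run inactive, including effects in the opposite direction.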 The list is a sample of the results. Entries with a potency or affinity are not part of this list.

This assay is described as follows: reduced cellular PGC1a acetyl-lysine signal – cell-based, cherry-picked samples, dose response (AID 720514).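 Note: actives lower the acetylation signal so they count as inhibitors of PGC1a acetylation.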 Particulars: U2OS PGC1a acetylation, AlphaLISA, overnight; series mostly up to 19.5 µM.
For the compound `COc1cccc(C(=O)c2c[nH]c(C(=O)NCc3cccnc3)c2)c1`, the compound was classed as inactive. The entry for `CCN(CC)S(=O)(=O)c1c(Br)cc(C)cc1Br` is “inactive”. Consider `CCN(CC)c1ccc(N)cc1S(=O)(=O)Nc1ccccc1OC`, for which the compound was classed as inactive. Consider `O=C(C(Cc1ccccc1)n1cccc1)N1CCN(c2ccccc2)CC1` (stereo not drawn), for which the compound was called inactive. In the case of `O=C(c1ccccc1)c1nn(-c2ccc(Cl)cc2)c(=O)cc1C(F)(F)F`, the result was inactive. For the compound `CCn1c(=S)[nH]c2cc(S(=O)(=O)N3CCCCC3)ccc21`, the outcome was inactive. `C[C@@H]1CN([C@H](C)CO)C(=O)c2cccc(NC(=O)c3ccc(-c4nccs4)cc3)c2O[C@@H]1CN(C)Cc1ccc(C(=O)Nc2ccccc2N)cc1`: the result was inactive. Consider `CC(C)C#Cc1ccc([C@@H]2[C@H](CO)N3C(=O)CN(C(=O)NC4CCCC4)C[C@@H]23)cc1`, for which the call was inactive. For `CC1(C)OC(C)(C)/C(=C\c2ccc(OCC(N)=O)cc2)C1=O`, the outcome was inactive. As for `COc1ccc(S(=O)(=O)N(Cc2ccccc2)Cc2nc(-c3ccccc3)no2)cc1`, the compound was classed as inactive. On to `Cc1c(OCc2ccc(C(=O)O)cc2)ccc2c(-c3ccccc3)cc(=O)oc12`, for which the compound was classed as inactive.

`CC(C)NC(=O)N(C)C[C@H]1OCCCC[C@@H](C)Oc2ccc(NC(=O)Cc3ccccc3)cc2C(=O)N([C@@H](C)CO)C[C@H]1C`: the compound was called inactive. As to `C[C@H](CO)N1C[C@H](C)[C@@H](CN(C)S(=O)(=O)c2ccccc2)OCCCC[C@H](C)Oc2ccc(NC(=O)Nc3cccc4ccccc34)cc2C1=O`, the compound was classed as inactive. In the case of `CC(C)NC(=O)Nc1ccc2c(c1)C(=O)N([C@@H](C)CO)C[C@@H](C)[C@@H](CN(C)S(=O)(=O)c1ccccc1)OCCCC[C@H](C)O2`, the result was inactive. Take `C[C@@H]1CN([C@H](C)CO)C(=O)c2cc(N(C)C)ccc2O[C@@H](C)CCCCO[C@H]1CN(C)C(=O)Nc1ccccc1`: the call was inactive. For `COCCOC(=O)N1C(=O)[C@@]2(c3ccccc31)[C@H](c1ccccc1OCCO)N1[C@H](c3ccccc3)[C@H](c3ccccc3)OC(=O)[C@H]1[C@@H]2C(=O)N1CCCCCCC1`, the compound was classed as inactive.

In the case of `c1ccc(-c2c(-c3ccccc3)n(Cc3ccco3)c3ncnc(NCCCn4ccnc4)c23)cc1`, the compound was called inactive.

In the case of `O=C(CSc1nc2c(sc3ccccc32)c(=O)n1CCc1ccccc1)NCc1ccco1`, the outcome was inactive. Consider `C=CCn1c(SCC(=O)NC(=O)NCc2ccco2)nc2sc(CC)cc2c1=O`, for which the outcome was inactive. The entry for `CCOC(=O)c1ccc(NC(=O)Nc2ccc(F)cc2)cc1` is “inactive”; for `CC(=O)Nc1ccc(Nc2ncnc3c2cnn3-c2ccc(C)cc2C)cc1` it is “inactive”. Take `Cc1cc(Nc2cccc(Cl)c2)c2ccccc2n1`: the call was inactive. In the case of `Cc1cc(C)c(S(=O)(=O)Nc2ccccc2-c2ccccc2)c(C)c1`, the outcome was inactive.
